# Cy5 interf NS3h: counter-screen for HCV NS3 helicase inhibitors: fluorescence interference; hit rate 6% among 16,000; Cy5-dT15 DNA with NS3h; actives lie on both sides; signal over control mean, under 1 quenches; fluorescence interference ratio at 100 µM;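 active = compound fluorescence over control fluorescence at most 0.8, a quencher, or at least a set upper limit, an enhancer; inactive = ratio between 0.8 and the set upper limit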
# HCV NS3h FP: blocks HCV NS3 helicase binding to DNA; NS3h Cy5-dT15 DNA binding, fluorescence polarization; inhibition, % at 100 µM; hit rate 1.6% among 16,000;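 active = inhibition above the average over every tested compound plus 3 SD, cut at about 40% in these data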
# NS3h confirm: hepatitis C NS3 helicase inhibition, confirmation. NS3h binding to Cy5-dT15 DNA, fluorescence polarization. inhibition, % at 100 µM. shares compounds with HCV NS3h FP. hit rate 20% among 240. AID 720485;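 active = percent inhibition of 50% or more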
# SSB-DNA FP CB: E. coli SSB-DNA binding inhibition, NS3h counter-screen; shares compounds with HCV NS3h FP; E. coli SSB binding Cy5-dT15, fluorescence polarization; inhibition, % at 100 µM; hit rate 40% among 240; AID 720486;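 active = inhibition of at least 50%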;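 note: displacers lower Cy5 polarization so higher inhibition means more SSB displaced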
# Target sequence (P0AGE0 whole entry, looked up): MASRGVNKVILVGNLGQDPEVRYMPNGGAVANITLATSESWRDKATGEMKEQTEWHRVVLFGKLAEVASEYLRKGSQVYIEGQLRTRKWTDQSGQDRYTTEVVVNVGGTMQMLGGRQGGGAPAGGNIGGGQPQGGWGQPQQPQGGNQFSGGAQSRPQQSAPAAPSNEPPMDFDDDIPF
# Cy5 SSB fluor CB: counter-screen for HCV NS3 helicase inhibitors: fluorescence interference; AID 720487; fluorescence interference ratio at 100 µM; shares compounds with HCV NS3h FP; Cy5-dT15/E. coli SSB fluorescence interference; actives lie on both sides; hit rate 8% among 240;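 active = fluorescence interference ratio at or above 1.2, signal boosting, or at or below 0.8, signal quenching; inactive = ratio between 0.8 and 1.2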
# Cy5 interf conf: confirmation counter-screen for HCV NS3 helicase inhibitors: fluorescence interference; Cy5-dT15 DNA/NS3h fluorescence interference counterscreen; AID 720489; fluorescence interference ratio at 100 µM, hits read low; shares compounds with HCV NS3h FP; hit rate 44% among 240;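 active = fluorescence interference ratio at or below 0.8 quencher or at or above a set limitenhancer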
# Numbers stand for hits; – = inactive; · = not tested or not shown. Only some compounds are listed: those with a hit (about 6.9% of all), similar ones and a draw of the others.
SMILES,Cy5 interf NS3h,HCV NS3h FP,NS3h confirm,SSB-DNA FP CB,Cy5 SSB fluor CB,Cy5 interf conf
COc1cc(N)ccc1-n1c(C)ccc1C,0.7,68,–,–,0.69,0.61
O=C(/C=C/c1ccc(-c2ccc(Cl)c(Cl)c2)o1)c1ccco1,–,–,·,·,·,·
O=C1/C(=C/c2ccco2)SC(=S)N1c1cccc(C(F)(F)F)c1,–,–,·,·,·,·
COc1ccc(N2C(=O)C=CC2=O)cc1,0.77,84,–,–,–,0.77
CCC(=O)Nc1ccc(C(=O)Nc2c[nH]c(=O)[nH]c2=O)cc1,–,–,·,·,·,·
O=C(NOC(=O)c1cccc(I)c1)c1ccc(Cl)cc1,–,–,·,·,·,·
C=CCOC(=O)C1=C(C)NC(C)=C(C(=O)OCC=C)C1c1ccc(O)c(OCC)c1,–,–,·,·,·,·
Cc1ccsc1/C=C1\SC(=S)N(C2CCS(=O)(=O)C2)C1=O (stereo not given),1.3,68,–,–,–,0.72
O=C(c1cc(Cl)ccc1Cl)N1CCOCC1,–,–,·,·,·,·
COc1ccc2c(c1[N+](=O)[O-])CCC/C2=N\OC(=O)c1cccc2ccccc12,–,–,·,·,·,·
Cc1cc(C)c(NC(=O)c2ccccc2Br)c(C)c1,–,–,·,·,·,·
C=C(C)C(=O)Oc1ccc(N2C(=O)C=CC2=O)cc1,–,81,55,–,–,–
CC(C)(C)N1C(=O)NC(=O)C(=Cc2ccc([N+](=O)[O-])s2)C1=O,–,–,·,·,·,·
CCOc1ccc(N2C(=O)C=CC2=O)c([N+](=O)[O-])c1,–,64,–,–,–,–
O=C1NC(=O)N(c2ccc(Cl)cc2)C(=O)/C1=C/c1ccc(O)c(Cl)c1,–,74,–,–,–,–
CC(CC(=O)Nc1ccccc1)c1ccccc1 (stereo not given),–,–,·,·,·,·
COc1cc(/C=C2/SC(=S)NC2=O)cc(Cl)c1OCc1ccc(Cl)cc1Cl,–,48,–,55,–,–
O=C1C=CC(=O)N1c1cccc([N+](=O)[O-])c1,–,63,66,–,–,–
CCc1nc2ccccc2n1Cc1ccc([N+](=O)[O-])cc1,–,–,·,·,·,·
COc1cc(/C=C2/SC(=S)N(CCC(=O)Nc3ccccc3C(F)(F)F)C2=O)cc(OC)c1OC,–,–,·,·,·,·
Cc1ccc(C(=O)N/C(=C\c2ccco2)c2nc(=S)[nH][nH]2)cc1,–,–,·,·,·,·
CCc1ccccc1NC(=O)c1c(NC(=O)c2cccs2)sc2c1CCCCC2,–,–,·,·,·,·
CC(=O)CC(=O)Nc1ccc(Cl)c(Cl)c1,–,–,·,·,·,·
c1ccc2c(c1)ccc1nc(-c3ccc4c(c3)OCO4)c3c(c12)CCC3,–,–,·,·,·,·
CCCC(C)NC(=O)c1cc(Cl)ccc1Cl (stereo not given),–,–,·,·,·,·
SMILES,Cy5 interf NS3h,HCV NS3h FP,NS3h confirm,SSB-DNA FP CB,Cy5 SSB fluor CB,Cy5 interf conf
COc1c(Cl)cc(C(=O)Nc2ccc(I)cc2Cl)cc1Cl,–,–,·,·,·,·
O=C1S/C(=C/c2ccc(Cl)c([N+](=O)[O-])c2)C(=O)N1c1ccccc1,–,–,·,·,·,·
NC1=NC(=O)/C(=C/c2ccccc2OCc2ccc([N+](=O)[O-])cc2)S1,–,–,·,·,·,·
O=C(COc1ccc([N+](=O)[O-])cc1)Nc1cc(Cl)cc(Cl)c1,–,–,·,·,·,·
O=C(/C=C/c1ccco1)Nc1ccc(O)cc1C(=O)O,–,61,–,93,–,–
CN(C)c1ccc(C(=O)Nc2ccc(S(N)(=O)=O)cc2)cc1,–,78,57,–,–,0.78
COc1ccc(N2C(=O)C3C4c5ccccc5C(C)(c5ccccc54)C3C2=O)cc1 (stereo not given),–,–,·,·,·,·
COC(=O)c1ccc(N2C(=O)c3ccccc3C2=O)cc1,–,–,·,·,·,·
COc1ccc(-n2c(Cc3ccccc3)n[nH]c2=S)c(OC)c1,–,–,·,·,·,·
CN(C)c1ccc(/C=C2/C(=O)NC(=O)N(CCCO)C2=O)cc1,–,–,·,·,·,·
CC1=C(C(=O)c2ccccc2)C(c2ccccc2)NC(=O)N1 (stereo not given),–,–,·,·,·,·
Nc1c(Cl)cc(N2C(=O)C=CC2=O)cc1Cl,–,54,62,–,–,–
O=C1NC(=O)N(c2cccc(Br)c2)C(=O)/C1=C/c1ccc(O)c(Cl)c1,–,–,·,·,·,·
NC(=O)CN(c1cccc([N+](=O)[O-])c1)S(=O)(=O)c1ccccc1,–,–,·,·,·,·
O=C1NC(=O)N(c2ccc(Cl)cc2)C(=O)/C1=C/c1cc(I)c(O)c([N+](=O)[O-])c1,–,78,–,92,–,–
O=Cc1cn(-c2ccccc2)nc1-c1ccc(-c2ccc([N+](=O)[O-])cc2)o1,–,–,·,·,·,·
CCN(CC)c1ccc(C=Nc2ccc(S(N)(=O)=O)cc2)c(O)c1,–,–,·,·,·,·
Cn1nc(-c2ccccc2O)nc1/C=C/c1ccccc1,–,–,·,·,·,·
COc1ccc(C2Nc3ccccc3C(=O)N2c2ccccc2)cc1Cn1nc(C)c(Cl)c1C (stereo not given),–,–,·,·,·,·
O=C1C=CC(=O)N1c1ccccc1N1C(=O)C=CC1=O,–,81,63,–,–,–
Cc1ccc(N(CC(=O)Nc2ccc(Br)cc2)S(C)(=O)=O)cc1Cl,–,–,·,·,·,·
Fc1cccc(/C=N\N2CCN(Cc3cccc4ccccc34)CC2)c1,–,–,·,·,·,·
CC(C)OC(=O)c1cc2nc(-c3cccs3)cc(C(F)(F)F)n2n1,0.661,–,·,·,·,·
CN(C)c1ccc(NC(=O)N2CCOCC2)cc1,2.1,157,55,82,–,–
O=C1C=CC(=O)N1c1ccc([N+](=O)[O-])cc1Br,–,88,62,–,–,0.76
SMILES,Cy5 interf NS3h,HCV NS3h FP,NS3h confirm,SSB-DNA FP CB,Cy5 SSB fluor CB,Cy5 interf conf
CCOc1cc(C2NC(=S)NC(C)=C2C(=O)OC(C)C)ccc1O (stereo not given),–,–,·,·,·,·
O=C(Nc1ccc(Cl)c(Cl)c1)Nc1nnc(-c2ccccc2Br)s1,–,–,·,·,·,·
Nc1ccc(C(=O)c2ccc(N)c(N)c2)cc1N,–,–,·,·,·,·
Cc1cc2nc(-c3cccc(NC(=O)c4ccccc4F)c3)oc2cc1C,–,–,·,·,·,·
O=C(Cc1ccc(Cl)cc1)Nc1ccc(Cl)cn1,–,–,·,·,·,·
CN1C(=S)N(c2ccccc2)C(C)(O)CC1(C)C (stereo not given),–,–,·,·,·,·
CC(C)c1ccc(/C=C(\NC(=O)c2ccccc2)C(=O)NCC2CCCO2)cc1 (stereo not given),–,–,·,·,·,·
O=C(CC1c2ccccc2Oc2ccccc21)NCCOc1ccccc1,0.67,–,·,·,·,·
COc1cc(C=C2C(=O)NC(=O)NC2=O)cc(I)c1OCc1ccc([N+](=O)[O-])cc1,0.48,54,–,–,–,0.59
Cc1ccc(S(=O)(=O)N2CCC(Cc3ccccc3)CC2)cc1C,–,–,·,·,·,·
CCCN(CCC)C(=O)c1c(NC(=O)c2cccs2)sc2c1CCCCC2,0.67,–,·,·,·,·
CCN(CC)c1ccc(N=Cc2c(O)[nH]c(=S)[nH]c2=O)cc1,0.73,94,54,70,–,0.79
COc1ccc(Cl)cc1C(=O)Nc1ccc(NC(=O)c2ccc(C(C)(C)C)cc2)cc1,–,–,·,·,·,·
O=C1C=CC(=O)N1c1ccc(OC(F)F)cc1,–,46,–,–,–,–
CN(C)c1ccc(N2C(=O)C=CC2=O)cc1,–,65,–,–,–,0.76
COc1ccc(/C=C2\C(=O)ON=C2C)cc1,–,–,·,·,·,·
Cc1ccc(N2C(=O)C=CC2=O)c(Br)c1,–,76,62,–,–,–

# Assay outcomes deposited in PubChem BioAssay by Milwaukee Institute for Drug Discovery.
